Assay in all cases: DAPPL (digital affinity profiling via proximity ligation, sequencing); 10 mM Tris-HCl pH 7.5, 50 mM NaCl, 1 mM DTT, 4% glycerol, room temperature, 30 min; GST-TFs on glutathione beads, 16-mer random dsDNA library, 0.1% formaldehyde crosslink after washing; high values mean tight binding
Assay [1] has as its target T1, FEV (Homo sapiens, UniProt Q99581 1-238).
T1 sequence: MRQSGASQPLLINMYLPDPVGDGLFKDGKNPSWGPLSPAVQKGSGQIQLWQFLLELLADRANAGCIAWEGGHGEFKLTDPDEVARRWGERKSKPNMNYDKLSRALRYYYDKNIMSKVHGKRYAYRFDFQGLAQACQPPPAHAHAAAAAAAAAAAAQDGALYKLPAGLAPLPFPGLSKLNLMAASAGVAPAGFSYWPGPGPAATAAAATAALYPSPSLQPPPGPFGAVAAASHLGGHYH
As to conditions: protein: recombinant; tags: N-terminal GST; dsDNA, one strand shown. Summed up:
(§1)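 Binding signal is each hexamer's read frequency for a factor divided by its frequency in the tag-only sample. The factors were GST-fused human transcription factors from yeast, captured on glutathione beads, DNA-barcoded and pooled with that sample. Pools were incubated with 200 nmole of a random double-stranded 16-mer DNA library in Tris/NaCl/DTT/glycerol buffer at room temperature for 30 min, then washed, crosslinked with 0.1% formaldehyde, proximity-ligated with BsaI/T4 ligase (1 h, 37 °C), PCR-amplified and sequenced on an Illumina NextSeq500.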

The target of assay [2] is ETV5 (Homo sapiens, UniProt P41161 1-510). As to conditions: protein: recombinant; tags: N-terminal GST; dsDNA, one strand shown. The method, boiled down:
as §1

The target in assay [3] is HSF1 (Homo sapiens, UniProt Q00613 1-529). The conditions noted are these: protein: recombinant; tags: N-terminal GST; chain copies: 3; dsDNA, one strand shown. Summed up:
as §1

Assay [4] concerns the target T2, SPIC (Homo sapiens, UniProt Q8N5J4 1-248).
T2 sequence: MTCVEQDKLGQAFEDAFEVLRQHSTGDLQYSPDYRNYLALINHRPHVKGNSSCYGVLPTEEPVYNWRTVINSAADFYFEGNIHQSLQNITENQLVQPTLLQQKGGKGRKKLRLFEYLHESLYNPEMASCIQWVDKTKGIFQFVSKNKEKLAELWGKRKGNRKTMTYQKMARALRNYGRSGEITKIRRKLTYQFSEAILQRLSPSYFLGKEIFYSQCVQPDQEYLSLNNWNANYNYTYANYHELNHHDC
As to conditions: protein: recombinant; tags: N-terminal GST; dsDNA, one strand shown. The method, boiled down: as §1

For assay [5], the target named is ELF4 (Homo sapiens, UniProt Q99607 1-663). The conditions noted are these: protein: recombinant; tags: N-terminal GST; dsDNA, one strand shown. Summed up:
as §1

The target of assay [6] is T3, ELK4 (Homo sapiens, UniProt P28324-2 1-405).
T3 sequence: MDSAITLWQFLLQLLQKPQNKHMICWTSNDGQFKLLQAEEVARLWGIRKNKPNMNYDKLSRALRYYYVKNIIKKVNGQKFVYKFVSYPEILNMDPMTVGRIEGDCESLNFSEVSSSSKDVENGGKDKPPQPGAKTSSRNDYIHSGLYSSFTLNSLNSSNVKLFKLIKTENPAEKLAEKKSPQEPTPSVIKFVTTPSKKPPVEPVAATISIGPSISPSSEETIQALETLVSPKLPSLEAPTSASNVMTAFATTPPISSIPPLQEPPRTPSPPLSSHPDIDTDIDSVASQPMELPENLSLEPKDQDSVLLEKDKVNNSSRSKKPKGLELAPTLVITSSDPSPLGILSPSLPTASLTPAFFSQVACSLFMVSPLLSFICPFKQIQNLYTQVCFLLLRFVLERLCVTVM
The conditions noted are these: protein: recombinant; tags: N-terminal GST; dsDNA, one strand shown. The method, boiled down: as §1

Assay [7] addresses T4, ETV2 (Homo sapiens, UniProt O00321 1-342).
T4 sequence: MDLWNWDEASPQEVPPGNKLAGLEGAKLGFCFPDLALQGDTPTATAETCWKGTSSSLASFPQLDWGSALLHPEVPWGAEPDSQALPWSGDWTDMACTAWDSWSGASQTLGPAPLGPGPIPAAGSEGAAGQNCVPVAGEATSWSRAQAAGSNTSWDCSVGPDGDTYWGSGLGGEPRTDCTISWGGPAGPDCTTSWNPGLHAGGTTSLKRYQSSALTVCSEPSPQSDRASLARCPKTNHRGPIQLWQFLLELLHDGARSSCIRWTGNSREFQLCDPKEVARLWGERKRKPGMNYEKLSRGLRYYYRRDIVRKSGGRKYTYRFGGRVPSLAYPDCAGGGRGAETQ
The conditions noted are these: protein: recombinant; tags: N-terminal GST; dsDNA, one strand shown. The method, boiled down: as §1

Assay [8] has as its target T5, ELF3 (Homo sapiens, UniProt P78545 1-371).
T5 sequence: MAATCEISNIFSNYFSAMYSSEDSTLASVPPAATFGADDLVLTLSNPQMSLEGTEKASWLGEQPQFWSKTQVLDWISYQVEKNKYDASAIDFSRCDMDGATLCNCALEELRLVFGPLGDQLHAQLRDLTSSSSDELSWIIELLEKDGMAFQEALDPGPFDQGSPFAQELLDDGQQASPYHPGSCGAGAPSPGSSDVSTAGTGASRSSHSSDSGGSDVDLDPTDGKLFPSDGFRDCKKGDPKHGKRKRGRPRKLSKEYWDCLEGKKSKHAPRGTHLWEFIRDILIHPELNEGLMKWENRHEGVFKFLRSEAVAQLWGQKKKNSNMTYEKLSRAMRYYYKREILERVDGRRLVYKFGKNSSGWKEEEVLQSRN
The conditions noted are these: protein: recombinant; tags: N-terminal GST; dsDNA, one strand shown. Summed up: as §1

For assay [9], the target named is CRX (Homo sapiens, UniProt O43186 1-299). As to conditions: protein: recombinant; tags: N-terminal GST; dsDNA, one strand shown. The method, boiled down: as §1
Sequence of CRX (O43186 whole entry): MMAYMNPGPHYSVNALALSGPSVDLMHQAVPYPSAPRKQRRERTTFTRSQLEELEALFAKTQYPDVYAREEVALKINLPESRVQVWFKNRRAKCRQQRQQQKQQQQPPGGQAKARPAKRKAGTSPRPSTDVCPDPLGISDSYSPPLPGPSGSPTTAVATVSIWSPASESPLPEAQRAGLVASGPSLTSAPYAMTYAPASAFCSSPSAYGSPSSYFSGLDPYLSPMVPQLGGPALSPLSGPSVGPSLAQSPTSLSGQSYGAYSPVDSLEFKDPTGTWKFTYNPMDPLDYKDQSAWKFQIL
The target in assay [10] is ETV1 (Homo sapiens, UniProt P50549 1-477). The conditions noted are these: protein: recombinant; tags: N-terminal GST; dsDNA, one strand shown. The method, boiled down: as §1
Sequence of ETV1 (P50549 whole entry): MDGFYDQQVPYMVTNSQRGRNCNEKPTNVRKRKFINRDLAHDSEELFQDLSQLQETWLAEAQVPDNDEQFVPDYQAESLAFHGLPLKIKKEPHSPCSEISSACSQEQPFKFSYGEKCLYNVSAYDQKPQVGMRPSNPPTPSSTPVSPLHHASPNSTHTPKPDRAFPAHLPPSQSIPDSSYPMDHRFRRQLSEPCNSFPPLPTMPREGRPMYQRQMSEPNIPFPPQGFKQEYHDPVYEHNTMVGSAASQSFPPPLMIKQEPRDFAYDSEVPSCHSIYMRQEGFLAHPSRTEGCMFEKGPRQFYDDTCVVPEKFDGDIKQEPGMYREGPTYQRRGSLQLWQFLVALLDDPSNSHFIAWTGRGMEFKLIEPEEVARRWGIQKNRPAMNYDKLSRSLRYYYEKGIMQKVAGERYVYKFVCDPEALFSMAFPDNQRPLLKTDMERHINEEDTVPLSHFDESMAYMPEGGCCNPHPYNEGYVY
The target in assay [11] is T6, ERF (Homo sapiens, UniProt P50548 1-548).
T6 sequence: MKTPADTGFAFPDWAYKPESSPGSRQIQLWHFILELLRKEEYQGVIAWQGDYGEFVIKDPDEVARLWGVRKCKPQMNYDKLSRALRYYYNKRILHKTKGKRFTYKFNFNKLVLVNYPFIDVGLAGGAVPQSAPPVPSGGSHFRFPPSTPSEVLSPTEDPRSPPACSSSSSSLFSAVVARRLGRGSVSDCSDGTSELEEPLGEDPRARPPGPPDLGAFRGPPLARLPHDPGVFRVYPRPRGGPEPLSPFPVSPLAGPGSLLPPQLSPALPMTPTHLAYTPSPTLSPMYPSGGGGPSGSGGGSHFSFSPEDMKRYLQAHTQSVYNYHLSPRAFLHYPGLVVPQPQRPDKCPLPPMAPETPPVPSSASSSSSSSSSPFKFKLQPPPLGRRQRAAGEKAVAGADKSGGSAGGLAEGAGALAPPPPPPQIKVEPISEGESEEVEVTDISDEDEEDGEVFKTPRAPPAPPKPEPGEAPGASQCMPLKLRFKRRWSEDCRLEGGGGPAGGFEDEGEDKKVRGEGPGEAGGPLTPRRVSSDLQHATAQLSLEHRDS
As to conditions: protein: recombinant; tags: N-terminal GST; dsDNA, one strand shown. The method, boiled down: as §1

Assay [12] has as its target T7, ETV3L (Homo sapiens, UniProt Q6ZN32 1-361).
T7 sequence: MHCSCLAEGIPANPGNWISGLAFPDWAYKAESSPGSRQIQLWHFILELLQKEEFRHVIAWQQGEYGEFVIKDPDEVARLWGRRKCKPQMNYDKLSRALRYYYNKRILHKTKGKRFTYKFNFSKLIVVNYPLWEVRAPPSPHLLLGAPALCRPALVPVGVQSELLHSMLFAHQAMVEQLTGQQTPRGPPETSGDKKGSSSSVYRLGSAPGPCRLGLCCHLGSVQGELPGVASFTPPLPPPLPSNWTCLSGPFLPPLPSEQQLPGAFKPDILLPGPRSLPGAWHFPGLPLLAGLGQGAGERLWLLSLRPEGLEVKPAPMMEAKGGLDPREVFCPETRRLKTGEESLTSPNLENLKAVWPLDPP
As to conditions: protein: recombinant; tags: N-terminal GST; dsDNA, one strand shown. The method, boiled down:
as §1

Assay [13] has as its target T8, ETS2 (Homo sapiens, UniProt P15036 1-469).
T8 sequence: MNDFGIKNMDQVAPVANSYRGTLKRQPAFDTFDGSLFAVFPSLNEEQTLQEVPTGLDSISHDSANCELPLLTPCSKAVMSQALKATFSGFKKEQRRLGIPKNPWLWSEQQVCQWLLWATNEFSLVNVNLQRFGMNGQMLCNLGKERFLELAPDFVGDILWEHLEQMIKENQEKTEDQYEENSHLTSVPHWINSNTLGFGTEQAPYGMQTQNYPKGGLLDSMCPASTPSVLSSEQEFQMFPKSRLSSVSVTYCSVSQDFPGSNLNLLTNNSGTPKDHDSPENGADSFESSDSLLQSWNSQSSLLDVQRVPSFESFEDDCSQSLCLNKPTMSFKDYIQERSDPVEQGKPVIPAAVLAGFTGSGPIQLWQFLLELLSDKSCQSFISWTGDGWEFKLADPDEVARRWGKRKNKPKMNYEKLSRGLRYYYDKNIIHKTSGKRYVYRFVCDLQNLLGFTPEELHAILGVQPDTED
The conditions noted are these: protein: recombinant; tags: N-terminal GST; dsDNA, one strand shown. The method, boiled down: as §1

For assay [14], the target named is T9, SPDEF (Homo sapiens, UniProt O95238 1-335).
T9 sequence: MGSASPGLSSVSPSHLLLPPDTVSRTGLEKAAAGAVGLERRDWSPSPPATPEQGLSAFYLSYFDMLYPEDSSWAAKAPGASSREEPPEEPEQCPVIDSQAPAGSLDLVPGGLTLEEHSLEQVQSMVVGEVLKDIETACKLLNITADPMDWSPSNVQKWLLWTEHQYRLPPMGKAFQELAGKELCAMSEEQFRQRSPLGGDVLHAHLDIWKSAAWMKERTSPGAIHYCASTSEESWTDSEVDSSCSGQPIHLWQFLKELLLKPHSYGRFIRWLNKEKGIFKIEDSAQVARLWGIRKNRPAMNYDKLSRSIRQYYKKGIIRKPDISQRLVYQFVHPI
As to conditions: protein: recombinant; tags: N-terminal GST; dsDNA, one strand shown. Summed up:
as §1

In assay [15] the target is T10, ETV7 (Homo sapiens, UniProt Q9Y603 1-341).
T10 sequence: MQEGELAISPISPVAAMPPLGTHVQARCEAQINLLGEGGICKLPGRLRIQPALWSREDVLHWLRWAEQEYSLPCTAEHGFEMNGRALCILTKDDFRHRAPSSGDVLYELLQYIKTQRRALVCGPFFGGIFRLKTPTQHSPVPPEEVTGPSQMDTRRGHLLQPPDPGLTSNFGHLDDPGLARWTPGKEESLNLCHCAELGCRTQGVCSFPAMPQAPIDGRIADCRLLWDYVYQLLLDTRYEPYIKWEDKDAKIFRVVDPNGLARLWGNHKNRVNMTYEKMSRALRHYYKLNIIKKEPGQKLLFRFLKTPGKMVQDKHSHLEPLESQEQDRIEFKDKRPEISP
As to conditions: protein: recombinant; tags: N-terminal GST; dsDNA, one strand shown. Summed up: as §1

Assay [16] has as its target T11, ELF5 (Homo sapiens, UniProt Q9UKW6-2 1-255).
T11 sequence: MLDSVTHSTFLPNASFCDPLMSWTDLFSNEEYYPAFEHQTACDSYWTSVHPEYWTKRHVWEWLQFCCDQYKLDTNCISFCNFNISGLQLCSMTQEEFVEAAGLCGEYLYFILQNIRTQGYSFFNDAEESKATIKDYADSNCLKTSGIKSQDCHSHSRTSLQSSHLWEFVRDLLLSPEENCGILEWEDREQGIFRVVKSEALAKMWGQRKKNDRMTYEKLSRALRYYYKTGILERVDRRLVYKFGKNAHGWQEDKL
As to conditions: protein: recombinant; tags: N-terminal GST; dsDNA, one strand shown. The method, boiled down:
as §1

Assay [17] addresses T12, ETV3 (Homo sapiens, UniProt P41162-2 1-143).
T12 sequence: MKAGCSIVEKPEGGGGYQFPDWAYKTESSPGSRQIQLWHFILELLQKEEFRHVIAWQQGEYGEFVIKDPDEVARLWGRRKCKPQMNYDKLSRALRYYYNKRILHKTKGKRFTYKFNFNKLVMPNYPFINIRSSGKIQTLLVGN
As to conditions: protein: recombinant; tags: N-terminal GST; dsDNA, one strand shown. The method, boiled down: as §1

Assay [18] deals with ETV6 (Homo sapiens, UniProt P41212 1-452). As to conditions: protein: recombinant; tags: N-terminal GST; dsDNA, one strand shown. Summed up:
as §1

Sequence of HSF1 (Q00613 whole entry): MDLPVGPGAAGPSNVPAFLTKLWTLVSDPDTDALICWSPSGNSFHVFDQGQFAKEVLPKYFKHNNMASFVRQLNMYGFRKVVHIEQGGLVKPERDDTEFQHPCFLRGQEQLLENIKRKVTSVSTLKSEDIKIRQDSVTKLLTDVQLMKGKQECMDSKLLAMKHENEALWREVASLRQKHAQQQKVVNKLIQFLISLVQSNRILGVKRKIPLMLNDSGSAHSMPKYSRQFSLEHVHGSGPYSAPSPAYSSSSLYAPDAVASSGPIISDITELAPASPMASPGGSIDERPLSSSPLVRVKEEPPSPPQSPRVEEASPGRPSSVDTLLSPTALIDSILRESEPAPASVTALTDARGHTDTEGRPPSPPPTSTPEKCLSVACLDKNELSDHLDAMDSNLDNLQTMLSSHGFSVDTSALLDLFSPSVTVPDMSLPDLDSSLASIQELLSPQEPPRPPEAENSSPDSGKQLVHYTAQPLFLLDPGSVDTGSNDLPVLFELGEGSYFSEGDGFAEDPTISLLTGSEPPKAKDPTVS
Sequence of ETV5 (P41161 whole entry): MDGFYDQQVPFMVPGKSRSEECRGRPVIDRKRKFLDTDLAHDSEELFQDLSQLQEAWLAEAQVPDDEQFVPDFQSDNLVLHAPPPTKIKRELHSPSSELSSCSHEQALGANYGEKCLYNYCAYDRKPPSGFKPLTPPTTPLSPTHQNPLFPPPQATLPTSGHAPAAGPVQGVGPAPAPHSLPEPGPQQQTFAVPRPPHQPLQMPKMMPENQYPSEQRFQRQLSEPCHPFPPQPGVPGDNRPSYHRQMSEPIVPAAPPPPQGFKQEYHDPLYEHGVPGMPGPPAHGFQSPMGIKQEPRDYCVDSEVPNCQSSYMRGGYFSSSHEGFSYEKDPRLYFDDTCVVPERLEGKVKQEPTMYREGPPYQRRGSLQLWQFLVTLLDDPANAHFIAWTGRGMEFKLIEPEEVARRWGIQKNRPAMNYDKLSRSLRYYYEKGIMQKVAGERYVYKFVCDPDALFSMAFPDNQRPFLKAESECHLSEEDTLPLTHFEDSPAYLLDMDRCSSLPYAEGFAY
Sequence of ELF4 (Q99607 whole entry): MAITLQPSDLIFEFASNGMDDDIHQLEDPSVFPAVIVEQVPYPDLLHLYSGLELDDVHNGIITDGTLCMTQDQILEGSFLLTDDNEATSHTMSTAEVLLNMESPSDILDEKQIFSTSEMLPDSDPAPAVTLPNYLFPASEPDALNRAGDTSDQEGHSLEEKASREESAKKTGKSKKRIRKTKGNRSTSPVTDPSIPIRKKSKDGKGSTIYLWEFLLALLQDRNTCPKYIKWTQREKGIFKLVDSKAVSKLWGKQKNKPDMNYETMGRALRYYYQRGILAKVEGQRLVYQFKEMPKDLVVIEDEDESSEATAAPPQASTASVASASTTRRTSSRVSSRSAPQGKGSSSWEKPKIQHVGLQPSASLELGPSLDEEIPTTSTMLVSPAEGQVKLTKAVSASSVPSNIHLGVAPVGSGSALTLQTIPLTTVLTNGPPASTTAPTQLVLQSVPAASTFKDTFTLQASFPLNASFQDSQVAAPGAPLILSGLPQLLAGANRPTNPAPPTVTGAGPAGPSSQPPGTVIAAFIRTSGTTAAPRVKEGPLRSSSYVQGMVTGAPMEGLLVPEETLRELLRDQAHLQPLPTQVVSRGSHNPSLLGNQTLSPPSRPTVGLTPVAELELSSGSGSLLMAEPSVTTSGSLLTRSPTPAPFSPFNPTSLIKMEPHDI
Sequence of ETV6 (P41212 whole entry): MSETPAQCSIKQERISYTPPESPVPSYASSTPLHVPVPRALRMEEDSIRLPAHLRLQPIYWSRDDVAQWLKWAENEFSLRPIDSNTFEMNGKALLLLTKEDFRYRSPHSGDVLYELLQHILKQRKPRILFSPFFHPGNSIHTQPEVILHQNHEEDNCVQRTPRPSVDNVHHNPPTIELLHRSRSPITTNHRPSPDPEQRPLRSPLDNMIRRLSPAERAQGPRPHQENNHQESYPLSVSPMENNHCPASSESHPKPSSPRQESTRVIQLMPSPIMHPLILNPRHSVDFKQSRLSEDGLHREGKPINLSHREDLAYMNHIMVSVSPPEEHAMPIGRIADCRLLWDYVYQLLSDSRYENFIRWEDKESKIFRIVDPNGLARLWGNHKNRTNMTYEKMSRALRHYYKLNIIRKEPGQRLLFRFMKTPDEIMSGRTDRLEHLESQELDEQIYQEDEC

In the case of TTCCGC, the binding signal in assay [1] was 3.1 fold enrichment (6-mer frequency, TF over GST control); in [2], 3.42 fold enrichment (6-mer frequency, TF over GST control); in assay [3], 1.34 fold enrichment (6-mer frequency, TF over GST control); in assay [4], 3.62 fold enrichment (6-mer frequency, TF over GST control); in assay [5] it was 2.82 fold enrichment (6-mer frequency, TF over GST control); in assay [6], 2.57 fold enrichment (6-mer frequency, TF over GST control). For the same sequence, the binding signal in [7] was 2.79 fold enrichment (6-mer frequency, TF over GST control); in [8] it was 3.06 fold enrichment (6-mer frequency, TF over GST control); in assay [9], 1.26 fold enrichment (6-mer frequency, TF over GST control); in assay [10], 3.17 fold enrichment (6-mer frequency, TF over GST control); in [11], 2.75 fold enrichment (6-mer frequency, TF over GST control); in assay [12] it was 2.9 fold enrichment (6-mer frequency, TF over GST control). The binding signal in [13] was 3.21 fold enrichment (6-mer frequency, TF over GST control); in assay [14], 2.77 fold enrichment (6-mer frequency, TF over GST control); in [15], 3.02 fold enrichment (6-mer frequency, TF over GST control); in [16] it was 4.41 fold enrichment (6-mer frequency, TF over GST control); in assay [17], 3.37 fold enrichment (6-mer frequency, TF over GST control); in assay [18], 3.62 fold enrichment (6-mer frequency, TF over GST control).

The record behind these values is PMC7862700, “An all-to-all approach to the identification of sequence-specific readers for epigenetic DNA modifications on cytosine”.
